Among the data in PubChem BioAssay (NCI) are growth values, retold here.

Test systems include EKVX NSCLC; SN12C renal; UO-31 renal; TK-10 renal; ACHN renal; CAKI-1 renal; A498 renal; CCRF-CEM leukemia; MOLT-4 leukemia; SR leukemia; RPMI-8226 leukemia; OVCAR-8 ovarian; OVCAR-5 ovarian; OVCAR-4 ovarian; SK-OV-3 ovarian; IGROV1 ovarian; OVCAR-3 ovarian; NCI/ADR-RES ovarian.
Common to all, as to experiment: NCI-60 one-dose screen, 48 h (100 = growth as untreated, 0 = no growth, -100 = all killed)
Common to all, as to details: 10 µM unless noted

Molecules are shown by their SMILES. About 83,000 compounds went through this panel and 20% of them were active in at least one assay; those are over-represented in the sample as a whole.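 Percent growth is the endpoint: 0 to 100 indicates growth inhibition (40 means 60% inhibition), 0 means no net growth, and negative values indicate cell death.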 Values without a mark were called inactive. Calls of active or inactive are those of the source. Rule for the calls: active = growth percent below 10; inactive = the rest.

Take `CC[C@H](CO)Nc1nc(NCc2ccccc2)c2ncn(C(C)C)c2n1`: the growth in the experiment with EKVX NSCLC is 72.3%; in the experiment with SN12C renal, 73.4%; in the experiment with UO-31 renal, 55.4%; with TK-10 renal it was 92.4%; with ACHN renal, 46.8%; in the experiment with CAKI-1 renal it was 48%. Moreover, the growth in the experiment on A498 renal is 71.3%; in the experiment on CCRF-CEM leukemia, 65.9%; in the experiment with MOLT-4 leukemia, 49.6%; with SR leukemia it was 7.1% (active); with RPMI-8226 leukemia it was 85.5%; with OVCAR-8 ovarian, 63.8%. The growth in the experiment with OVCAR-5 ovarian was 50.9%; in the experiment with OVCAR-4 ovarian it was 73.2%; with SK-OV-3 ovarian it was 102%; in the experiment with IGROV1 ovarian, 49%; with OVCAR-3 ovarian, 65.2%; in the experiment on NCI/ADR-RES ovarian, 71.4%.
On to `COCC(=O)NC/C=C/c1ccc2ncnc(Nc3ccc(Oc4ccc(C)nc4)c(C)c3)c2c1`, for which the growth in the experiment with EKVX NSCLC was 38.9%; in the experiment on SN12C renal it was 34.9%; in the experiment on UO-31 renal, 16.8%; in the experiment with TK-10 renal it was 5.8% (active); with ACHN renal, 16.1%; with CAKI-1 renal it was 18.6%. Moreover, the growth is 24.6% in the experiment with A498 renal; 79.2% in the experiment on CCRF-CEM leukemia; 29.3% in the experiment with MOLT-4 leukemia; 22.5% in the experiment on SR leukemia; 50.6% in the experiment with RPMI-8226 leukemia; 38.5% in the experiment with OVCAR-8 ovarian. Besides, the growth in the experiment with OVCAR-5 ovarian is 21.6%; in the experiment with OVCAR-4 ovarian, 40.1%; in the experiment with SK-OV-3 ovarian, -18.6% (active); in the experiment with IGROV1 ovarian it was -8.37% (active); in the experiment on OVCAR-3 ovarian, 63.3%; in the experiment with NCI/ADR-RES ovarian it was 57.1%.
With `CC1(O)CC(c2nc(-c3ccc4ccc(-c5ccccc5)nc4c3)c3c(N)nccn23)C1` (centres undefined), the growth in the experiment on EKVX NSCLC was 58.8%; with SN12C renal, 41.7%; in the experiment on UO-31 renal, 6.56% (active); in the experiment with TK-10 renal it was 42.6%; in the experiment with ACHN renal it was 31.7%; in the experiment on CAKI-1 renal, 10.1%. For the same compound, the growth in the experiment with A498 renal was -3.83% (active); in the experiment with CCRF-CEM leukemia it was 27.1%; with MOLT-4 leukemia it was 12.9%; in the experiment with SR leukemia, 33.9%; in the experiment on RPMI-8226 leukemia, 31.8%; with OVCAR-8 ovarian, 39%. For the same compound, the growth with OVCAR-5 ovarian was 41.3%; in the experiment on OVCAR-4 ovarian, 33.1%; with SK-OV-3 ovarian it was 13.5%; with IGROV1 ovarian, 40.1%; with OVCAR-3 ovarian it was 56.6%; in the experiment with NCI/ADR-RES ovarian, 41%.
As for `Cn1ncc(Cl)c1-c1cc(C(=O)N[C@H](CN)Cc2ccc(F)c(F)c2)oc1Cl`, the growth in the experiment with EKVX NSCLC was 6.1% (active); in the experiment with SN12C renal, 16.5%; in the experiment on UO-31 renal, -19.8% (active); in the experiment with TK-10 renal it was -91% (active); in the experiment with ACHN renal, 4.47% (active); with CAKI-1 renal, -34.2% (active). Moreover, the growth in the experiment with A498 renal was -78.9% (active); in the experiment with CCRF-CEM leukemia, 3.82% (active); with MOLT-4 leukemia, -4.62% (active); in the experiment on SR leukemia, -10.6% (active); in the experiment with RPMI-8226 leukemia, -5.77% (active); with OVCAR-8 ovarian, -38.4% (active). Also, the growth is 5.81% (active) in the experiment on OVCAR-5 ovarian; 24.8% in the experiment on OVCAR-4 ovarian; -41.6% (active) with SK-OV-3 ovarian; -23.8% (active) in the experiment on IGROV1 ovarian; 18.2% in the experiment with OVCAR-3 ovarian; 8.92% (active) in the experiment on NCI/ADR-RES ovarian.
In the case of `COc1ccc(-c2ccc3c(N4CCOC[C@@H]4C)nc(N4CCOC[C@@H]4C)nc3n2)cc1CO`, the growth is 7.48% (active) in the experiment with EKVX NSCLC; 9.9% (active) in the experiment with SN12C renal; -13% (active) with UO-31 renal; -30.8% (active) in the experiment on TK-10 renal; 5.54% (active) in the experiment on ACHN renal; -14.6% (active) with CAKI-1 renal. Also, the growth was -35.4% (active) in the experiment with A498 renal; 16.4% in the experiment on CCRF-CEM leukemia; 11.6% with MOLT-4 leukemia; 9% (active) in the experiment on SR leukemia; 4.83% (active) in the experiment with RPMI-8226 leukemia; -3.37% (active) with OVCAR-8 ovarian. The growth in the experiment with OVCAR-5 ovarian was 7.09% (active); in the experiment with OVCAR-4 ovarian, -26% (active); in the experiment with SK-OV-3 ovarian, -33.7% (active); in the experiment with IGROV1 ovarian it was -33.2% (active); in the experiment with OVCAR-3 ovarian, 13%; in the experiment on NCI/ADR-RES ovarian it was -1.68% (active).
Regarding `CC(=O)NCC(=O)N1[C@@H]2CC[C@H]1c1ccc(Nc3ncc(C(F)(F)F)c(NC4CCC4)n3)cc12`, the growth in the experiment with EKVX NSCLC is 69.1% [2.5 µM]; in the experiment with SN12C renal it was 37.8% [2.5 µM]; in the experiment with UO-31 renal it was 2.84% [2.5 µM] (active); in the experiment with TK-10 renal, 43.7% [2.5 µM]; in the experiment on ACHN renal, 38.6% [2.5 µM]; with CAKI-1 renal, 20.5% [2.5 µM]. In addition, the growth in the experiment on A498 renal is 14.7% [2.5 µM]; in the experiment with CCRF-CEM leukemia, 40.2% [2.5 µM]; with MOLT-4 leukemia, 20% [2.5 µM]; in the experiment on SR leukemia it was 2.18% [2.5 µM] (active); in the experiment on RPMI-8226 leukemia, 71.4% [2.5 µM]; in the experiment on OVCAR-8 ovarian, 55.3% [2.5 µM]. Also, the growth with OVCAR-5 ovarian was 32.4% [2.5 µM]; with OVCAR-4 ovarian, 64.4% [2.5 µM]; in the experiment with SK-OV-3 ovarian it was 15.9% [2.5 µM]; with IGROV1 ovarian it was 31.5% [2.5 µM]; in the experiment on OVCAR-3 ovarian, 67.8% [2.5 µM]; in the experiment with NCI/ADR-RES ovarian it was 59.7% [2.5 µM].
In the case of `CCCNC(=O)c1cn2ncnc(Nc3cc(C(=O)NC4CC4)ccc3C)c2c1C`, the growth with EKVX NSCLC was 87.2%; in the experiment on SN12C renal it was 88.4%; in the experiment on UO-31 renal, 45.2%; in the experiment with TK-10 renal, 104%; in the experiment with ACHN renal it was 58.6%; in the experiment with CAKI-1 renal it was 67.6%. Further, the growth in the experiment with A498 renal was 56.9%; with CCRF-CEM leukemia, 73.9%; in the experiment on MOLT-4 leukemia it was 92.6%; in the experiment on SR leukemia, 73.6%; in the experiment with RPMI-8226 leukemia, 75.9%; in the experiment with OVCAR-8 ovarian, 77.8%. Besides, the growth in the experiment with OVCAR-5 ovarian is 17.6%; in the experiment with OVCAR-4 ovarian, 92.1%; in the experiment with SK-OV-3 ovarian it was 70.5%; in the experiment with IGROV1 ovarian it was 42.4%; with OVCAR-3 ovarian, 103%; in the experiment with NCI/ADR-RES ovarian, 66.9%.
Regarding `Cc1cc(Nc2nc(N[C@@H](C)c3ncc(F)cn3)ncc2Cl)n[nH]1`, the growth with EKVX NSCLC was 99.6%; in the experiment on SN12C renal, 77.6%; in the experiment on UO-31 renal it was 51%; with TK-10 renal, 82.8%; in the experiment on ACHN renal, 63.4%; in the experiment with CAKI-1 renal, 70.1%. In addition, the growth in the experiment with A498 renal is -2.39% (active); in the experiment on CCRF-CEM leukemia it was 76.6%; in the experiment on MOLT-4 leukemia it was 62.3%; in the experiment with SR leukemia it was 7% (active); in the experiment with RPMI-8226 leukemia, 89.9%; in the experiment on OVCAR-8 ovarian it was 88.1%. The growth in the experiment on OVCAR-5 ovarian was 59.8%; in the experiment on OVCAR-4 ovarian, 91.6%; in the experiment on SK-OV-3 ovarian, 75.3%; with IGROV1 ovarian, 45%; with OVCAR-3 ovarian it was 93.3%; with NCI/ADR-RES ovarian it was 87.5%.
